Measurements published in PubChem BioAssay AID504845 (National Center for Advancing Translational Sciences (NCATS), 2011).
Out of some 390,000 compounds screened, about 150 (0.038%) were called active. Not shown: some 3% with an inconclusive outcome. The entries come from a sample that favours actives as a whole. Values without a mark were called inactive. Calls come from the whole dose curve; as a rule, active = well fitted inhibition curve with a large enough effect; inconclusive = small, poorly fitted or top-dose-only effect; inactive = no such curve, though single readings can be large or run the other way.

Target: Regulator of G-protein signaling 4 (Homo sapiens) (UniProt P49798)
Assay: Inhibitors of Regulator of G Protein Signaling (RGS) 4: qHTS; note: nearly all actives have a fitted effect of over 75% in size
Settings: Transcreener GDP fluorescence polarization, RGS4-accelerated GTP hydrolysis; series mostly up to 114 µM; activity change, negative = inhibition: at the top concentration
Text: G-protein-coupled receptors (GPCRs) are well-established targets for drug discovery and development. Members of the "regulator of G-protein signaling" (RGS)-protein superfamily have recently emerged as critical modulators of specific GPCR signaling pathways. […] Combining specific RGS domain inhibitors with existing GPCR agonists should potentiate cellular responses and could also increase the specificity of action of existing therapeutics. Small molecule modulators of RGS domain activity should also have clinical utility in inhibiting or potentiating the actions of endogenous GPCR agonists. In particular, the diversity of RGS proteins with highly localized and dynamically regulated distributions in the human brain makes this family of proteins attractive targets for pharmacotherapy of central nervous system (CNS) disorders such as Parkinson's disease, schizophrenia, and anxiety.
This assay was used to screen the NIH Molecular Libraries Small Molecule Repository (MLSMR) in order to identify a small molecule that inhibits RGS4.
NIH Chemical Genomics Center [NCGC]
NIH Molecular Libraries Probe Centers Network [MLPCN]
Assay Submitter (PI): David Siderovski, University of North Carolina Chapel Hill (School of Medicine)
Two microliters of 500nM (2x working concentration) is dispensed into black medium-binding solid-bottom Kalypsys plates. Then with the Kalypsys pintool 23nl of control and compounds are transferred; the control compound is […] CCG-4986 (working concentration). After a 10 minute incubation at room temperature 2ul of antibody is added with the Kalypsys dispenser; (-)RGS4/Transcreener GDP solution in columns 3 and 4 which consisted of 10nM (2x working concentration) Alexa633, 20uM GTP, and 20 ug/ml GDP antibody and (+)RGS4/Transcreener GDP solution in columns 1,2, and 5 to 48 which consists of 900nM RGS4 (2x working concentration), 10nM Alexa633, 20 ug/ml GDP antibody. The plate is centrifuged at 1000 RPM for 15 seconds to remove any possible bubbles and then incubated for 5 minutes at ambient room temperature. An initial fluorescent polarization read (620 nm/688 nm) is performed on the Envision before the plate is incubated for 90 minutes at 30 deg C at a relative humidity of 80%. The plate is once more centrifuged at 1000 RPM for 15 seconds and another Envision fluorescent polarization (620 nm/688 nm) read is carried out.
% is set by controls: 0 for no effect and ±100 for the full control effect.

Regulator of G-protein signaling 4 (Homo sapiens), sequence (P49798 whole entry, looked up): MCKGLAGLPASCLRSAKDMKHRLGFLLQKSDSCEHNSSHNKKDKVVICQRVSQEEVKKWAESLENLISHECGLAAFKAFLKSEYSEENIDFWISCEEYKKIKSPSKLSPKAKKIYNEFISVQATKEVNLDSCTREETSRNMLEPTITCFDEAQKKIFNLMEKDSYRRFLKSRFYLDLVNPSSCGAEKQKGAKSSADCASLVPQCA

Row | Compound | activity change, negative = inhibition
1 | Cc1ccc2ccc3c(c2n1)NS(=O)(=O)c1ccccc1-3 | -16.3%
2 | COc1ccc(NC(=O)c2ccc3nc(C(C)C)oc3c2)cc1OC | -2.42%
3 | COc1ccc2c(C)c(CCC(=O)NCc3ccc(OC)c(OC)c3)c(=O)oc2c1 | -14.1%
4 | Cc1c(-c2nc(-c3ccc4c(c3)OCO4)no2)nnn1-c1ccc(Br)cc1F | -24.4%
5 | CC(C)NC(=O)C1CCC(Cn2c(=O)c3sccc3n(Cc3ccc(F)cc3)c2=O)CC1 (stereo unspecified) | 11.4%
6 | CCOc1ccc(Nc2c(S(=O)(=O)c3ccccc3)cnc3ccccc23)cc1 | 21.6%
7 | OC[C@@H]1O[C@H](n2cnc3c(SCc4ccccc4)ncnc32)[C@H](O)[C@H]1O | -4.78%
8 | COc1ccc(-c2cccc(NS(=O)(=O)c3cc(C)c(OC)c(C)c3C)c2)nn1 | -39.8%
9 | CCc1ccc(NC(=O)CSc2nc3c([nH]c4ccccc43)c(=O)n2-c2cccc(OC)c2)cc1 | 0.52%
10 | Cc1ccc(-c2nn(CC(C)(C)C)c3ncnc(N)c23)cc1 | 117% [at 56.9 µM]
11 | CCOC(=O)c1ccc(NC(=O)Cn2c(=O)n(-c3ccc(C)cc3)c(=O)c3c2cnn3C)cc1 | 2.84%
12 | COc1ccc(OC)c(NC(=O)CSC2=Nc3ccccc3C3=NC(CC(=O)NCCc4ccccc4)C(=O)N23)c1 (stereo unspecified) | 16.3%
13 | O=C(CSc1nccn1-c1ccc(F)cc1)Nc1cccc2ccccc12 | -5.41%
14 | CC(C)(C)c1ccc(C(=O)N2CCC(c3nc(-c4ccc(S(=O)(=O)N5CCCC5)cc4)no3)CC2)cc1 | 7.58%
15 | CCN(CC)c1nc(C#N)nc(OC)n1 | 23.2%
16 | COC(=O)CCc1ccccc1S(=O)(=O)N(CCC(=O)OC)Cc1ccccc1 | -18.2%
17 | C=C1CCN(C(CC(C)C)C(=O)NCc2cc(OC)c(OC)c(OC)c2)S(=O)(=O)c2ccccc21 (stereo unspecified) | -6.11%
18 | Cn1c(=O)c2c(n3c4ccccc4nc13)NC(=O)CC2c1cccc(Cl)c1 (stereo unspecified) | -17.3%
19 | Cc1nn(C(C)C(=O)Nc2ccc(C(C)C)cc2)c(=O)c2c1sc1ccccc12 (stereo unspecified) | -6.31%
20 | CC(C)Sc1oc(-c2cccs2)nc1S(=O)(=O)c1ccc(Cl)cc1 | -16.4%
21 | Oc1ccc(Br)cc1C1C=C(c2ccc3c(c2)OCO3)NC(c2ccc(Cl)cc2)N1 (stereo unspecified) | -36%
22 | O=C(c1ccc2c(c1)N(Cc1ccccc1)C(=O)c1ccccc1S2(=O)=O)N1CCC(Cc2ccccc2)CC1 | 8.32%
23 | COc1ccc(-n2c(SCC(N)=O)nc3c(oc4ccccc43)c2=O)cc1 | -18.4%
24 | CCn1c(CN2CCC(C)CC2)nc2cc(NC(=O)c3ccccc3[N+](=O)[O-])ccc21 | -7.66%
25 | CC(C)NC[C@H](O)c1ccc2ccccc2c1 | -510% [at 56.9 µM, above what the read-out allows, likely interference]
26 | Cc1ccc(SCC(=O)Nc2ccc3oc(-c4ccccc4C)nc3c2)cc1 | -0.0912%
